# Measurements reported in PubChem BioAssay (NCATS).
# Records with an inconclusive call do not appear. Activity calls are given as the source filed them. The call rests on the fitted dose curve; in most records, active means well fitted curve in the direction sought with a large enough effect; inconclusive means small, poorly fitted or top-dose-only effect, or another doubt; inactive means no such curve, though single readings can be large; an effect the other way counts as inactive or inconclusive.
# Tests used:
# [1] = Quantitative High-Throughput drug screen in 47 multiple myeloma cell lines against the NCATS MIPE library collection: ARD_JJKsccE7 cell viability assay (AID 1918929; further: potency means the concentration at half of the fitted maximal effect)
# How it was run: (§1)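 Luminescent ATP measurement with CellTiter-Glo gives viability, scaled between DMSO-only wells (100%) and media-only wells (0%). Cells, 500 per well, faced library compounds for 48 hours at 37C.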
# [2] = Quantitative High-Throughput drug screen in 47 multiple myeloma cell lines against the NCATS MIPE library collection: Karpas620_DSMZ cell viability assay (AID 1918959); further: nearly all actives have a fitted effect of over 30% in size; further: potency means the concentration at half of the fitted maximal effect
# How it was run: as §1
# [3] = Quantitative High-Throughput drug screen in 47 multiple myeloma cell lines against the NCATS MIPE library collection: KMM1_JCRB cell viability assay (AID 1918960); further: nearly all actives have a fitted effect of over 30% in size; further: potency means the concentration at half of the fitted maximal effect
# How it was run: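 Myeloma cells at 500 per well in 1536-well format treated with MIPE 4.0 library by pin transfer for 48 h at 37C, 5% CO2. Viability from ATP luminescence (CellTiter-Glo), normalized to DMSO (100%) and media-only (0%) wells.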
# [4] = Quantitative High-Throughput drug screen in 47 multiple myeloma cell lines against the NCATS MIPE library collection: Karpas417_ECACC cell viability assay (AID 1918961); conditions: Karpas417 myeloma viability, CellTiter-Glo ATP luminescence, 48 h; viability (% of DMSO): at 45.8 µM (top of the series); further: potency means the concentration at half of the fitted maximal effect
# How it was run: (§2)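 Steps: seed 500 cells per well; pin-transfer MIPE 4.0 library; incubate 48 h at 37C, 5% CO2, humidified; add CellTiter-Glo, 5 min room temperature; read luminescence.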
# [5] = Quantitative High-Throughput drug screen in 47 multiple myeloma cell lines against the NCATS MIPE library collection: JIM3_ECACC cell viability assay (AID 1918963; further: nearly all actives have a fitted effect of over 35% in size; further: potency means the concentration at half of the fitted maximal effect)
# How it was run: as §1
# [6] = Quantitative High-Throughput drug screen in 47 multiple myeloma cell lines against the NCATS MIPE library collection: JIM1_ECACC cell viability assay (AID 1918964; further: potency means the concentration at half of the fitted maximal effect)
# How it was run: as §1
# [7] = Quantitative High-Throughput drug screen in 47 multiple myeloma cell lines against the NCATS MIPE library collection: INA6_PLB cell viability assay (AID 1918965; further: nearly all actives have a fitted effect of over 55% in size; further: potency means the concentration at half of the fitted maximal effect)
# How it was run: as §2
# [8] = Quantitative High-Throughput drug screen in 47 multiple myeloma cell lines against the NCATS MIPE library collection: JJN3_DSMZ cell viability assay (AID 1918966; further: nearly all actives have a fitted effect of over 50% in size; further: potency means the concentration at half of the fitted maximal effect)
# How it was run: as §1
# [9] = Quantitative High-Throughput drug screen in 47 multiple myeloma cell lines against the NCATS MIPE library collection: H1112_PLB cell viability assay (AID 1918967; further: nearly all actives have a fitted effect of over 30% in size; further: potency means the concentration at half of the fitted maximal effect)
# How it was run: as §1
# [10] = Quantitative High-Throughput drug screen in 47 multiple myeloma cell lines against the NCATS MIPE library collection: Karpas25_ECACC cell viability assay (AID 1918968; further: nearly all actives have a fitted effect of over 35% in size; further: potency means the concentration at half of the fitted maximal effect)
# How it was run: as §1
# [11] = Quantitative High-Throughput drug screen in 47 multiple myeloma cell lines against the NCATS MIPE library collection: KMS27_JCRB cell viability assay (AID 1918970); conditions: KMS27 myeloma cells, CellTiter-Glo ATP viability, 48 h; viability (% of DMSO): at 45.8 µM (top of the series); further: nearly all actives have a fitted effect of over 30% in size; further: potency means the concentration at half of the fitted maximal effect
# How it was run: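 Myeloma cells (500 per well) were exposed to MIPE 4.0 compounds for 48 h at 37 °C, 5% CO2; viability was read as ATP luminescence with CellTiter-Glo, normalized to DMSO-only (100%) and media-only (0%) wells.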
# [12] = Quantitative High-Throughput drug screen in 47 multiple myeloma cell lines against the NCATS MIPE library collection: KMS12BM_JCRB cell viability assay (AID 1918971); further: nearly all actives have a fitted effect of over 35% in size; further: potency means the concentration at half of the fitted maximal effect
# How it was run: as §2
# [13] = Quantitative High-Throughput drug screen in 47 multiple myeloma cell lines against the NCATS MIPE library collection: KMS12PE_JCRB cell viability assay (AID 1918972); further: nearly all actives have a fitted effect of over 30% in size; further: potency means the concentration at half of the fitted maximal effect
# How it was run: as §2
# [14] = Quantitative High-Throughput drug screen in 47 multiple myeloma cell lines against the NCATS MIPE library collection: KMS20_JCRB cell viability assay (AID 1918973); further: nearly all actives have a fitted effect of over 45% in size; further: potency means the concentration at half of the fitted maximal effect
# How it was run: as §1
# [15] = Quantitative High-Throughput drug screen in 47 multiple myeloma cell lines against the NCATS MIPE library collection: KMS26_JCRB cell viability assay (AID 1918975); further: nearly all actives have a fitted effect of over 45% in size; further: potency means the concentration at half of the fitted maximal effect
# How it was run: as §2
# [16] = Quantitative High-Throughput drug screen in 47 multiple myeloma cell lines against the NCATS MIPE library collection: MMM1_PLB cell viability assay (AID 1918976); further: potency means the concentration at half of the fitted maximal effect; nearly all actives have a fitted effect of over 35% in size
# How it was run: (§3)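 Inhibition of viability over 48 h was scored by ATP content (CellTiter-Glo) in 500-cell wells. Zero and full viability were defined by media-only and DMSO-only wells.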
# [17] = Quantitative High-Throughput drug screen in 47 multiple myeloma cell lines against the NCATS MIPE library collection: MOLP8_DSMZ cell viability assay (AID 1918977); further: nearly all actives have a fitted effect of over 45% in size; further: potency means the concentration at half of the fitted maximal effect
# How it was run: as §3
# [18] = Quantitative High-Throughput drug screen in 47 multiple myeloma cell lines against the NCATS MIPE library collection: NCIH929_DSMZ cell viability assay (AID 1918978); further: nearly all actives have a fitted effect of over 35% in size; further: potency means the concentration at half of the fitted maximal effect
# How it was run: as §3
# [19] = Quantitative High-Throughput drug screen in 47 multiple myeloma cell lines against the NCATS MIPE library collection: KMS21BM_JCRB cell viability assay (AID 1918974); conditions: ATP luminescence, 48 h; viability: at 45.8 µM (top of the series)
# How it was run: as §1
# [20] = Quantitative High-Throughput drug screen in 47 multiple myeloma cell lines against the NCATS MIPE library collection: KHM11_PLB cell viability assay (AID 1918962); further: nearly all actives have a fitted effect of over 35% in size; further: potency means the concentration at half of the fitted maximal effect
# How it was run: as §1
Structure (SMILES),Potency [1],Potency [2],Potency [3],Potency [4],Potency [5],Potency [6],Potency [7],Potency [8],Potency [9],Potency [10],Potency [11],Potency [12],Potency [13],Potency [14],Potency [15],Potency [16],Potency [17],Potency [18],Potency [19],Potency [20]
CCNC(=O)c1cc2c(-c3cc(OCCN4CCCC4)c(Cl)cc3Cl)nc(N)nc2s1,526 nM (active),1050 nM (active),590 nM (active),590 nM (active),935 nM (active),469 nM (active),590 nM (active),2350 nM (active),6620 nM (active),833 nM (active),1180 nM (active),1480 nM (active),418 nM (active),1660 nM (active),2350 nM (active),2960 nM (active),743 nM (active),935 nM (active),–,–
O=c1ccn([C@@H]2O[C@H](CO)[C@H](O)[C@@H]2F)c(=O)[nH]1,inactive,inactive,inactive,inactive,inactive,–,–,–,–,9350 nM (active),–,–,inactive,inactive,inactive,2640 nM (active),–,11800 nM (active),inactive,–
O=C(NNC(=O)c1ccc(CNS(=O)(=O)c2ccc(F)c(Cl)c2)cc1)c1ccccc1,inactive,inactive,inactive,–,inactive,–,–,inactive,–,inactive,inactive,–,–,–,–,–,inactive,inactive,–,inactive
COc1ccc(Nc2cc(-c3cnc(N)nc3)nc(N3CCOCC3)n2)cn1,372 nM (active),2640 nM (active),590 nM (active),–,3720 nM (active),–,4180 nM (active),4690 nM (active),–,1660 nM (active),372 nM (active),2960 nM (active),2090 nM (active),–,4180 nM (active),1870 nM (active),833 nM (active),264 nM (active),–,4180 nM (active)
C[C@]12C=CC(=O)N[C@@H]1CC[C@H]1[C@H]3CC[C@@H](C(=O)Nc4cc(C(F)(F)F)ccc4C(F)(F)F)[C@@]3(C)CC[C@@H]12,inactive,inactive,inactive,–,inactive,–,–,18700 nM (active),13200 nM (active),11800 nM (active),inactive,20900 nM (active),inactive,–,–,–,–,–,–,inactive
O=[N+]([O-])c1cn2c(n1)OC[C@@H](OCc1ccc(OC(F)(F)F)cc1)C2,inactive,inactive,inactive,–,inactive,inactive,–,–,inactive,inactive,–,–,inactive,–,inactive,8330 nM (active),–,inactive,–,inactive
C[C@H](O)[C@@H]1C(=O)N2C(C(=O)O)=C(S[C@@H]3CN[C@H](CNS(N)(=O)=O)C3)[C@@H](C)[C@@H]12,inactive,inactive,inactive,–,inactive,inactive,–,–,inactive,inactive,inactive,–,inactive,inactive,inactive,–,–,inactive,–,–
CN1C(C(=O)Nc2ccccn2)=C(O)c2sc(Cl)cc2S1(=O)=O,inactive,inactive,inactive,–,3720 nM (active),–,2640 nM (active),3720 nM (active),–,2640 nM (active),inactive,–,inactive,2090 nM (active),14800 nM (active),20900 nM (active),–,1660 nM (active),–,3320 nM (active)
CC(C)OC(=O)[C@H](C)N[P@](=O)(OC[C@H]1O[C@@H](n2ccc(=O)[nH]c2=O)[C@](C)(F)[C@H]1O)Oc1ccccc1,inactive,inactive,inactive,–,inactive,–,inactive,–,–,inactive,–,1660 nM (active),inactive,–,inactive,–,inactive,inactive,–,inactive
CN(C)c1ccc2cc(C(=O)N[C@@H](CCCN=C(N)CCl)C(=O)NCc3ccccc3)ccc2c1,4180 nM (active),5900 nM (active),1320 nM (active),–,–,3720 nM (active),9350 nM (active),1050 nM (active),20900 nM (active),13200 nM (active),1480 nM (active),11800 nM (active),7430 nM (active),8330 nM (active),6620 nM (active),18700 nM (active),9350 nM (active),16600 nM (active),–,16600 nM (active)
Cc1ccc([N+](=O)[O-])cc1S(=O)(=O)N(C)N=Cc1cnc2ccc(Br)cn12,11.8 nM (active),26.4 nM (active),11.8 nM (active),–,10.5 nM (active),1 nM (active),–,10.5 nM (active),13.2 nM (active),–,–,66.2 nM (active),20.9 nM (active),–,23.5 nM (active),83.3 nM (active),8.3 nM (active),–,–,–
COC[C@H](NC(=O)c1cnc(C)s1)C(=O)N[C@@H](COC)C(=O)N[C@@H](Cc1ccccc1)C(=O)[C@@]1(C)CO1,52.6 nM (active),46.9 nM (active),33.2 nM (active),–,296 nM (active),59 nM (active),74.3 nM (active),93.5 nM (active),93.5 nM (active),74.3 nM (active),74.3 nM (active),93.5 nM (active),37.2 nM (active),132 nM (active),148 nM (active),1050 nM (active),46.9 nM (active),52.6 nM (active),–,–
COC(=O)[C@@H]1CC2=CC(=O)CC[C@]2(C)[C@@]23O[C@@H]2C[C@@]2(C)[C@H](CC[C@@]24CCC(=O)O4)[C@@H]13,inactive,inactive,inactive,–,inactive,inactive,–,–,inactive,inactive,inactive,–,inactive,inactive,–,–,inactive,inactive,–,inactive
C=C1CCC2[C@](C)(CO)C(O)CC[C@]2(C)C1CC=C1C(=O)OCC1O (some centres not stated),inactive,inactive,inactive,–,inactive,–,inactive,–,inactive,inactive,–,–,inactive,–,–,–,–,–,–,inactive
CCc1ccc(C(=O)Nc2cc(CN3CCN(C)CC3)cc(C(F)(F)F)c2)cc1C#Cc1cnc2ccnn2c1,8330 nM (active),5260 nM (active),6620 nM (active),–,7430 nM (active),–,–,20900 nM (active),2640 nM (active),8330 nM (active),5900 nM (active),14800 nM (active),5260 nM (active),–,16600 nM (active),23500 nM (active),18700 nM (active),10500 nM (active),–,9350 nM (active)
CC(=O)O[C@H]1C[C@@H]2CC[C@H]3[C@H]4C[C@H]([N+]5(C)CCCCC5)[C@@H](OC(C)=O)[C@@]4(C)CC[C@@H]3[C@@]2(C)C[C@H]1[N+]1(C)CCCCC1,inactive,inactive,inactive,–,inactive,inactive,inactive,–,inactive,inactive,inactive,inactive,inactive,–,–,–,inactive,inactive,–,–
CCCc1nc(C(C)(C)O)c(C(=O)O)n1Cc1ccc(-c2ccccc2-c2nn[nH]n2)cc1,inactive,inactive,inactive,–,inactive,–,–,inactive,–,inactive,inactive,inactive,inactive,–,–,–,–,inactive,–,inactive
COc1cccc2c1C(=O)c1c(O)c3c(c(O)c1C2=O)C[C@@](O)(C(=O)CO)C[C@@H]3O[C@H]1C[C@H](N)[C@@H](O)[C@H](C)O1,2640 nM (active),2350 nM (active),2090 nM (active),–,935 nM (active),–,166 nM (active),662 nM (active),590 nM (active),418 nM (active),935 nM (active),469 nM (active),2350 nM (active),166 nM (active),1480 nM (active),469 nM (active),372 nM (active),235 nM (active),–,–
CC[C@H](CC[C@@H](C)[C@H]1CC[C@H]2[C@@H]3CC=C4C[C@@H](O)CC[C@]4(C)[C@@H]3CC[C@]12C)C(C)C,inactive,inactive,inactive,–,inactive,–,–,inactive,inactive,inactive,–,inactive,–,inactive,inactive,–,inactive,inactive,inactive,inactive
N#Cc1ccc(COC[C@H]2O[C@@H](n3c(NCc4ccc(Cl)c(Cl)c4)nc4c(N)ncnc43)[C@@H](O)[C@@H]2O)cc1,5260 nM (active),418 nM (active),5260 nM (active),–,14800 nM (active),3720 nM (active),7430 nM (active),469 nM (active),7430 nM (active),23500 nM (active),–,5900 nM (active),3720 nM (active),–,2350 nM (active),4690 nM (active),16600 nM (active),20900 nM (active),–,–
C[C@H](NC(=O)[C@@H](O)c1cc(F)cc(F)c1)C(=O)N[C@@H]1C(=O)N(C)c2ccccc2-c2ccccc21,inactive,inactive,inactive,–,–,–,inactive,inactive,14800 nM (active),inactive,–,–,inactive,inactive,inactive,–,inactive,–,–,inactive
Cc1coc2c1C(=O)C(=O)c1c-2ccc2c(C)cccc12,inactive,6620 nM (active),inactive,–,–,inactive,13200 nM (active),18700 nM (active),–,2960 nM (active),–,13200 nM (active),–,–,6620 nM (active),20900 nM (active),9350 nM (active),–,–,inactive
